# PMC7862700, “An all-to-all approach to the identification of sequence-specific readers for epigenetic DNA modifications on cytosine”
# Assays:
# Assay in all cases: DAPPL (digital affinity profiling via proximity ligation, sequencing); 10 mM Tris-HCl pH 7.5, 50 mM NaCl, 1 mM DTT, 4% glycerol, room temperature, 30 min; GST-TFs on glutathione beads, 16-mer random dsDNA library, 0.1% formaldehyde crosslink after washing; high values mean tight binding
# Settings in all cases: protein: recombinant; tags: N-terminal GST; dsDNA, one strand shown
# FLI1 = target: T1, FLI1 (Homo sapiens, UniProt Q01543 1-452)
# T1 sequence: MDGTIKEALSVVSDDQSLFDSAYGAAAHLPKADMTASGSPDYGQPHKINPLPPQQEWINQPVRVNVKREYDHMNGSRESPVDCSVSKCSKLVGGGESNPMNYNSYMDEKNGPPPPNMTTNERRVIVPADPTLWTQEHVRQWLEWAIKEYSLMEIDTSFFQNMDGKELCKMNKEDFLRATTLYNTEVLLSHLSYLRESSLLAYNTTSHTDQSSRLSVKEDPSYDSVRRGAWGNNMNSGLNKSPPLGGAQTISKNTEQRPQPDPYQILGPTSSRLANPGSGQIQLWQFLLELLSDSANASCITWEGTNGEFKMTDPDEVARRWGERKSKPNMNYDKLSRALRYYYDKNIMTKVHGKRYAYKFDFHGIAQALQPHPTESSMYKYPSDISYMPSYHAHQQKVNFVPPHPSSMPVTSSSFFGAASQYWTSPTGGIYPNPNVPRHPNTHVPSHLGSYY
# Method in brief: (§1)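 After expression in yeast as GST fusions, human transcription factors were bound to glutathione beads, DNA-barcoded and mixed with a tag-only sample. The pools were incubated with 200 nmole of a 16-mer random double-stranded DNA library in Tris/NaCl/DTT/glycerol buffer (30 min, room temperature), washed and crosslinked with 0.1% formaldehyde. Proximity ligation with BsaI/T4 ligase ran for 1 h at 37 °C, before PCR amplification and sequencing on an Illumina NextSeq500. Binding signal is a hexamer's read frequency for a factor divided by its frequency for the tag-only sample.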
# ERG = target: T2, ERG (Homo sapiens, UniProt P11308 1-479)
# T2 sequence: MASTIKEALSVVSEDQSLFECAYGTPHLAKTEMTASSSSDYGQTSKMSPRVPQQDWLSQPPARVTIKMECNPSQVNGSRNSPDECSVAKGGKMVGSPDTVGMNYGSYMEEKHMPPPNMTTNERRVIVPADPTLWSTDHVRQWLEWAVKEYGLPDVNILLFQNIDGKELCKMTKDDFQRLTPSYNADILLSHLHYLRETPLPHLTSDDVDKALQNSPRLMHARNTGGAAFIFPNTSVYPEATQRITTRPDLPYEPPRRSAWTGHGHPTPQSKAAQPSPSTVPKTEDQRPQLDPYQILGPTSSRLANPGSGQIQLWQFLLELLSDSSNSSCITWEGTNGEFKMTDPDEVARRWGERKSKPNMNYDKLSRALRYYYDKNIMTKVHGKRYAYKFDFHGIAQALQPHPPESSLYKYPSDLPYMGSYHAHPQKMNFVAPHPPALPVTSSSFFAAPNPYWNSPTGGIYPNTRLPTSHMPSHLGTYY
# Method in brief: as §1
# ELF1 = ELF1 (Homo sapiens, UniProt P32519 1-619)
# Method in brief: as §1
# ETV5 = ETV5 (Homo sapiens, UniProt P41161 1-510)
# Method in brief: as §1
# SPIC = target: T3, SPIC (Homo sapiens, UniProt Q8N5J4 1-248)
# T3 sequence: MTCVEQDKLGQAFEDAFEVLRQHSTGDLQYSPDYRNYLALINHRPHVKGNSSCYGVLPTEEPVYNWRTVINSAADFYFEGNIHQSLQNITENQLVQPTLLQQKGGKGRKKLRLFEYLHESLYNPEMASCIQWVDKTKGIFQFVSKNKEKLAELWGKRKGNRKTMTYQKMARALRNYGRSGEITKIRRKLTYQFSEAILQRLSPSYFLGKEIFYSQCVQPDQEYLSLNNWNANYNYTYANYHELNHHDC
# Method in brief: as §1
# ELF4 = ELF4 (Homo sapiens, UniProt Q99607 1-663)
# Method in brief: as §1
# ERF = target: T4, ERF (Homo sapiens, UniProt P50548 1-548)
# T4 sequence: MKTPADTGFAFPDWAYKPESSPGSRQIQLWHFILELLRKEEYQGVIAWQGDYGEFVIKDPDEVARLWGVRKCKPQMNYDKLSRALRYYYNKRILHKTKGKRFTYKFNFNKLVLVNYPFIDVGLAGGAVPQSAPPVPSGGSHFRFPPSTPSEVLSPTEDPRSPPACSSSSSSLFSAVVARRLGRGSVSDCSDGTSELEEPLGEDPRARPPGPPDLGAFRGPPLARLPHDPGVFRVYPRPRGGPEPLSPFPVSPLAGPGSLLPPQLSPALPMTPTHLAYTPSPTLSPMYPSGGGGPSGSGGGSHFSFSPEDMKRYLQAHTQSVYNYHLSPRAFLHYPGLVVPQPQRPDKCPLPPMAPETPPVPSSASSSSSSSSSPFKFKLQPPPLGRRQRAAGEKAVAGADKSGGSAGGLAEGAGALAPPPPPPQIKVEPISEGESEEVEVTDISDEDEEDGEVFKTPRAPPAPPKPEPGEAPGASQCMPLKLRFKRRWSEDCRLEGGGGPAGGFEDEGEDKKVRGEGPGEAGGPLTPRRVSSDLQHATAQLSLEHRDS
# Method in brief: as §1
# ETV3L = target: T5, ETV3L (Homo sapiens, UniProt Q6ZN32 1-361)
# T5 sequence: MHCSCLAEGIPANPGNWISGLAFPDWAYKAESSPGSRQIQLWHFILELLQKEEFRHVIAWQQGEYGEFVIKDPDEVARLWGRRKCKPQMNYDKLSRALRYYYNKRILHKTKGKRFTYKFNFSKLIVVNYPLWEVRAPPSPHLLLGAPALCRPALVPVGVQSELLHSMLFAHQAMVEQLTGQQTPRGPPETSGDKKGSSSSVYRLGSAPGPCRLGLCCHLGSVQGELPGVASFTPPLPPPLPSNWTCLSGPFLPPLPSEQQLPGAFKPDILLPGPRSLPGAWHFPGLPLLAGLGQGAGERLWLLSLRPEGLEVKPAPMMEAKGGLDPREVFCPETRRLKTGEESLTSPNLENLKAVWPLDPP
# Method in brief: as §1
# SPDEF = target: T6, SPDEF (Homo sapiens, UniProt O95238 1-335)
# T6 sequence: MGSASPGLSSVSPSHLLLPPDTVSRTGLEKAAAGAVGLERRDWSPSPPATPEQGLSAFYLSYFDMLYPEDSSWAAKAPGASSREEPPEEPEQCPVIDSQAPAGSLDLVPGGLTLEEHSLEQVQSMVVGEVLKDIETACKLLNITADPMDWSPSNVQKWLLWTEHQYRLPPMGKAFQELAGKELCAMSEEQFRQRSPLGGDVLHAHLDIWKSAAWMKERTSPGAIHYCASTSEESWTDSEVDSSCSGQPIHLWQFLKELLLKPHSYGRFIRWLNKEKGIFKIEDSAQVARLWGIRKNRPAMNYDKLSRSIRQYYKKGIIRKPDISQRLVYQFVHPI
# Method in brief: as §1
# Sequence of ELF1 (P32519 whole entry): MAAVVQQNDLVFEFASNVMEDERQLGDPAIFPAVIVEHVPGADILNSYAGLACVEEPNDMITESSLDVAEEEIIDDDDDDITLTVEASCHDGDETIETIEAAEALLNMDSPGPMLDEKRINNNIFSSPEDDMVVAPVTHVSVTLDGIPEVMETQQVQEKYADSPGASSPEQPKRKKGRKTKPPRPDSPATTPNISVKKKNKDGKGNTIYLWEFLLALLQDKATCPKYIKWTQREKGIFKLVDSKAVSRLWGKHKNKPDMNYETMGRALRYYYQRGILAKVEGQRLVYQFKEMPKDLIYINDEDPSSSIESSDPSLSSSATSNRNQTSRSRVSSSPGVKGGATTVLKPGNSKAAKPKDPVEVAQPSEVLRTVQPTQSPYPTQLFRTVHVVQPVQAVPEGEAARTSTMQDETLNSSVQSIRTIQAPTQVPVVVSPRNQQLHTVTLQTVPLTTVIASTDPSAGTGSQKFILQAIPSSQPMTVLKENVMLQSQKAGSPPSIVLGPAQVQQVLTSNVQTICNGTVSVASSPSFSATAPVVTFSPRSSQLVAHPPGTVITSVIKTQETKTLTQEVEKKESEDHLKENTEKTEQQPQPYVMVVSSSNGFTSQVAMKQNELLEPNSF
# Sequence of ELF4 (Q99607 whole entry): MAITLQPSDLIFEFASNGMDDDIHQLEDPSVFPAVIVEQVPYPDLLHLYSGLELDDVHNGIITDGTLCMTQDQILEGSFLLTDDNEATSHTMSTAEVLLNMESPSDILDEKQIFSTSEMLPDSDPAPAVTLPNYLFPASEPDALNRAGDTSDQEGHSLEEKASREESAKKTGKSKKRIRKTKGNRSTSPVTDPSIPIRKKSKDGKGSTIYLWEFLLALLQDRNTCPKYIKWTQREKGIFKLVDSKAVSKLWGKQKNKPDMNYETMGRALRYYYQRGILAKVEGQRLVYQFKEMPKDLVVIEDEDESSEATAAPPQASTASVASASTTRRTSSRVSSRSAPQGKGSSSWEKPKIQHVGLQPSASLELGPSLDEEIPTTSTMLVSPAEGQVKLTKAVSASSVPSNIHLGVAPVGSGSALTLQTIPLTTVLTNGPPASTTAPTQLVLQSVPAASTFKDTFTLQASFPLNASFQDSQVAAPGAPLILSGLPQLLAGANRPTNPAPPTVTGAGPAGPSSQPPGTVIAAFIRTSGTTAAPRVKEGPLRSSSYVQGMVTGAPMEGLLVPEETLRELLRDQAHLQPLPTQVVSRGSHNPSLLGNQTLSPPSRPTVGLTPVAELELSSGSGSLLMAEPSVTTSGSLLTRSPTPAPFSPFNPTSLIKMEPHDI
# Sequence of ETV5 (P41161 whole entry): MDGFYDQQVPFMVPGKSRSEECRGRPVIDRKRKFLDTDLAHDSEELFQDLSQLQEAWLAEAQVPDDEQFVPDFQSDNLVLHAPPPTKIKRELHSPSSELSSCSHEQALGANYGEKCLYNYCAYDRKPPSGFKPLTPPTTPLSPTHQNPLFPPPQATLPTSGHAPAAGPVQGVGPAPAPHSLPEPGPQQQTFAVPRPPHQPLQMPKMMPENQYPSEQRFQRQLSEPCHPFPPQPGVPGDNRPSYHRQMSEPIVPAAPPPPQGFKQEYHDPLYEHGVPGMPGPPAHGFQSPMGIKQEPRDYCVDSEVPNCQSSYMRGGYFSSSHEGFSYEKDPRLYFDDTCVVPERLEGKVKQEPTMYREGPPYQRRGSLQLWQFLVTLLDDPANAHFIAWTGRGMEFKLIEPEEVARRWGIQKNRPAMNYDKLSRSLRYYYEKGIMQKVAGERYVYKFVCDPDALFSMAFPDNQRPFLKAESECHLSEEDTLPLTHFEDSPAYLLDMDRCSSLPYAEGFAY
sequence,measurement,setting,value
GGTCCT,binding signal,FLI1,"1.02 fold enrichment (6-mer frequency, TF over GST control)"
same,binding signal,ERG,"1.01 fold enrichment (6-mer frequency, TF over GST control)"
same,binding signal,ELF1,"1.06 fold enrichment (6-mer frequency, TF over GST control)"
same,binding signal,ETV5,"1 fold enrichment (6-mer frequency, TF over GST control)"
same,binding signal,SPIC,"1.11 fold enrichment (6-mer frequency, TF over GST control)"
same,binding signal,ELF4,"1.02 fold enrichment (6-mer frequency, TF over GST control)"
same,binding signal,ERF,"1.16 fold enrichment (6-mer frequency, TF over GST control)"
same,binding signal,ETV3L,"1.03 fold enrichment (6-mer frequency, TF over GST control)"
same,binding signal,SPDEF,"1.1 fold enrichment (6-mer frequency, TF over GST control)"
